Rows were chosen to be rich in hits. Some 4% of all compounds tested hit in one or more screens of this group.
NALP1 yeast inh: NALP1 inflammasome inhibitors in reconstituted yeast, colorimetric, S. cerevisiae, triplicate retest; S. cerevisiae NALP1/ASC/caspase-1 growth, X-gal OD620, 72 h; inhibition, % at 10 µM; actives 0.61% (n = 280,000); in the data active = inhibition mostly above about 24%, no sharp cut-off; inactive = mostly below about 32%
TIM10 inh: growth inhibitors of isogenic TIM10 control yeast, primary screen, counter-screen for tim10-1 yeast inhibitor project, luminescence, uHTS. S. cerevisiae TIM10 strain growth, BacTiter-Glo luminescence, 24 h. inhibition, % at 10 µM. actives 1.4% (n = 330,000). AID 463195, 2010;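 active = inhibition of 40% or more at the single tested concentration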;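 note: wild-type TIM10 isogenic control strain grown at permissive 25 °C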
tim23-1 inh: growth inhibitors of tim23-1 mutant yeast, primary screen, luminescence, uHTS | S. cerevisiae tim23-1 growth, BacTiter-Glo luminescence, 24 h | inhibition, % at 20 µM | actives 1.3% (n = 330,000) | AID 463212, 2010;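 active = growth inhibition of the mutant yeast at or above 50%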;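 note: temperature-sensitive mutant grown at 25 °C; plate controls were DMSO-treated mutant yeast for no effect and medium wells lacking yeast for full effect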
tim10-1 inh: growth inhibitors of tim10-1 mutant yeast, primary screen, luminescence, uHTS | inhibition, % at 20 µM | S. cerevisiae tim10-1 ts strain growth, BacTiter-Glo, 24 h | AID 463190, 2010 | actives 2.2% (n = 330,000);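 active = inhibition of at least 40%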;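 note: mutant grown at 25 °C; 0% = DMSO wells with yeast and 100% = wells holding no yeast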
NALP3 yeast inh: NALP3 inflammasome inhibitors in reconstituted yeast, primary screen, luminescence, uHTS | Yeast reconstituted NLRP3/ASC/caspase-1, beta-gal luminescence, 24 h | inhibition, % at 10 µM | actives 0.39% (n = 330,000);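 active = inhibition of 50% or more; inactive = inhibition below 50%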;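 note: plate controls were induced DMSO wells for no effect and uninduced yeast grown without galactose for full effect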
tim10-1 confirm: growth inhibitors of tim10-1 mutant yeast, confirmation, single concentration, luminescence, S. cerevisiae. S. cerevisiae tim10-1 ts strain growth, BacTiter-Glo, 24 h. inhibition, % at 20 µM. AID 463213, 2010. actives 56% (n = 7,400). shares compounds with tim10-1 inh;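 active = inhibition of yeast growth at or above a set limit in either of two repeat tests at 20 µM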;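 note: tim10-1 mutant grown at permissive 25 °C to find synthetic lethal compounds; 0% = DMSO yeast wells and 100% = medium wells without yeast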
The depositor's hits bear a star; / = no result shown.

SMILES	NALP1 yeast inh	TIM10 inh	tim23-1 inh	tim10-1 inh	NALP3 yeast inh	tim10-1 confirm
Cn1cc(C(=O)C(=O)N2CCc3ccccc32)c2ccccc21	7	21	19	27	15	/
O=S1(=O)NC(CC2=CCCCC2)C2CCCCC2O1 (stereo not given)	17	2	13	6	34	/
CSc1ccc(/C=N/NC(=O)COc2ccc(Br)cc2Cl)cc1	15	-14	19	6	-2	/
COc1ccc(C(=O)N/N=C(\C)CC(=O)Nc2cccc(C(F)(F)F)c2)cc1	/	-4	16	2	16	/
COc1ccc(CCNC(=O)CSc2nc3scc(-c4ccccc4)c3c(=O)[nH]2)cc1	/	7	3	10	10	/
Cn1ccsc1=NC(=O)c1cc(S(=O)(=O)N2CCOCC2)ccc1F	/	-5	8	-2	8	/
O=C(c1ccccc1)C1C(c2ccccc2)C1[N+](=O)[O-] (stereo not given)	-21	-2	9	4	-56	/
O=C(c1ccc(-c2cccc(C(F)(F)F)c2)o1)N1CCCCCCC1	/	13	33	41*	14	30*
COc1ccc(C(O)C(CN2CCOCC2)c2ccccc2)cc1F (stereo not given)	17	-5	21	15	14	/
COc1cccc(NCc2ccc([N+](=O)[O-])s2)c1	26	34	41	41*	18	24
Cc1cccc(OCC(=O)Nc2ccccc2N2CCN(C(=O)C(C)C)CC2)c1C	-2	30	32	48*	6	30*
CN1CCN(S(=O)(=O)c2cccc(C(=O)Oc3cccc(Br)c3)c2)CC1	/	23	49	41*	9	21
C/C(=N\NS(=O)(=O)c1ccc([N+](=O)[O-])cc1)c1cccs1	17	17	15	22	-1	/
Cc1[nH]n(-c2ccccc2)c(=O)c1C(c1ccccc1[N+](=O)[O-])C(C#N)C#N (stereo not given)	-11	31	43	44*	-27	33*
COc1ccc(S(=O)(=O)N2CCN(Cc3ccccc3)CC2)cc1	27	12	41	48*	10	31
CC(C)(C)N(Cc1ccccc1)C(=O)c1ccc(Cl)cc1[N+](=O)[O-]	1	31	35	43*	10	29*
CS(=O)(=O)N(CC(=O)Nc1ccc(S(=O)(=O)N2CCCC2)cc1)c1ccccc1	14	-4	17	1	7	/
c1cncc(-c2nc(NCc3ccco3)c3ccccc3n2)c1	22	16	30	41*	6	37*
COCCN(C(=O)c1ccc(N2CCCC2=O)cc1)c1c(N)n(CC(C)C)c(=O)[nH]c1=O	/	-2	4	4	16	/
COc1ccccc1NC(=S)N1CCN(c2ccccn2)CC1	22	-6	1	12	1	/
O=C(NCc1nc2ccccc2[nH]1)c1cc2ccccc2oc1=O	26	24	6	41*	15	21
CCOC(=O)C1=NN(C(=O)Cc2ccccc2)C(O)(c2ccc(Cl)cc2)C1 (stereo not given)	9	24	43	42*	8	32*
CC(C)c1cc2c(c(O)c1O)[C@@]13CCCC(C)(C)C1CC2OC3=O (stereo not given in full)	-4	13	28	43*	30	35*
N/C(=N\OC(=O)CCCc1ccccc1)c1ccc(Br)cc1	12	23	19	25	7	/
CC(C)(C)OC(=O)CN1C(=O)S/C(=C\c2ccc(-c3cccc(C(=O)O)c3)o2)C1=O	-4	1	15	5	-2	/
SMILES	NALP1 yeast inh	TIM10 inh	tim23-1 inh	tim10-1 inh	NALP3 yeast inh	tim10-1 confirm
CCOC(=O)C1=C(COC(=O)/C=C/c2ccc(OC)cc2OC)NC(=O)NC1C (stereo not given)	/	-6	6	-1	8	/
CC(NC(=O)COC(=O)C1CCCCC1)c1ccccc1 (stereo not given)	/	-5	13	0	4	/
CCOc1ccc(-n2c(C)nc3cc(C(=O)NCc4ccc5c(c4)OCO5)ccc32)cc1	43	8	38	47*	2	35*
Cc1nc2c(Cl)c(C)nn2c2c1CCC2	4	-3	19	41*	-3	21
O=C(Nc1cccc2ccccc12)c1cn(-c2ccccc2)nc1-c1cccs1	1	31	15	28	15	/
Oc1ccc2ccccc2c1/C=N/Nc1ccccc1	36	19	35	13	1	/
Cc1ccccc1C(=O)Nc1ccccc1C(=O)NCc1ccccc1	11	25	30	43*	1	36*
CN1CCCC(CC2Oc3ccccc3Sc3ccccc32)C1 (stereo not given)	37	19	4	40*	28	20
Fc1ccc(Nc2ncnc3sc4c(c23)CCC4)cc1	36	21	47	43*	42	28
CCCCOc1ccc(/C=N/NC(=O)c2nnn(-c3nonc3N)c2C)cc1	17	11	1	2	8	/
Cc1ccc(N=c2c([N+](=O)[O-])nn(-c3ccccc3)n2O)c(C)c1	17	37	45	47*	4	42*
CCOC(=O)C1(S(=O)(=O)c2ccccc2)CCN(Cc2ccc(Cl)cc2)CC1	27	24	43	48*	14	20
S=c1[nH]nc(-c2cc(-c3ccccc3)n[nH]2)n1/N=C/C(Br)=C/c1ccccc1	-6	14	50	47*	32	43*
CCc1ccc2c(CN3CCN(S(=O)(=O)c4cccs4)CC3)cc(=O)oc2c1	/	23	34	41*	18	29
C/C(=N\NC(N)=S)c1ccc2c(c1)OCCO2	2	-3	10	17	16	/
COc1cccc(N2CCN(C(=O)c3cc(-c4ccc(F)cc4)[nH]c3C)CC2)c1	26	21	39	50*	-5	27
O=C(NC(=S)N1CCCCCC1)c1ccc(Cl)cc1Cl	-1	39	45	48*	30	30*
CSc1nc2nccc(/C=C\c3ccccc3)n2n1	-2	24	34	53*	33	38*
CCc1nc(C)cn1S(=O)(=O)c1cc(C)c(OC)cc1C	-8	11	-5	11	11	/
COc1ccccc1-c1cc(C(F)(F)F)nc(S(C)(=O)=O)n1	-2	18	-9	13	-20	/
S=c1[nH]nc(CSCc2ccccc2Cl)n1-c1ccccc1	-2	15	23	46*	14	37*
Cc1cc(C)c2c(-n3cccc3)c(C(=O)NNS(=O)(=O)c3ccc(Cl)cc3)sc2n1	-5	32	40	43*	4	32*
CC(C)C[C@H](N)c1nnc(SCC(=O)Nc2ccc(Br)cc2)o1	30	16	2	43*	0	-9
Cc1cc(/C=N\NC(=O)CC(=O)NC2CCCCC2)c(C)n1-c1ccc(Cl)c(Cl)c1	-1	-9	0	46*	7	-20
